The source of these data is PubChem BioAssay AID624418 (National Center for Advancing Translational Sciences (NCATS), 2012).

About 530 (0.13%) of roughly 410,000 compounds were called active. Inconclusive results (about 5%) are left out. What follows is part of a selection rich in actives, with near analogues and random picks from the rest. Where a call stands in place of a potency, no number is given. A number with no mark means an inactive call. Calls come from the whole dose curve; as a rule, active = well fitted inhibition curve with a large enough effect; inconclusive = small, poorly fitted or top-dose-only effect, or another doubt; inactive = no such curve, though single readings can be large or run the other way.
Potency is the fitted concentration of half-maximal effect.

A short description of the assay: qHTS of GLP-1 Receptor Inverse Agonists: Cytotox Screen.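 Note: loss of luciferase light is scored as toxicity.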 Conditions: HEK293 cAMP-luciferase reporter cells, luminescence, 24 h; series mostly up to 38.3 µM. The essentials:
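1536-well qHTS counterscreen of the MLSMR; 200 cells/uL, 12 h pre-incubation, 23 nL cpd, 24 h at 37 deg C 5% CO2, luciferase detection reagent, 12 min RT, luminescence. Inhibition = undesired.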
Take `COc1ccccc1Nc1c2c(nc3ccc(NC(=O)/C=C/c4cc(OC)c(OC)c(OC)c4)cc13)CCCC2`: the Potency is 4.47 µM (active). Take `CCOc1ccccc1NC(=O)C1CCCN(S(=O)(=O)c2cn(C)cn2)C1` (centres undefined): the Potency entry was “inactive”. Same read-out and setting: the value for `COc1ccc(-c2cc(C(F)(F)F)n3nc(-c4ccccc4)cc3n2)cc1OC` was “inactive”. Consider `CCOc1ccc(N(Cc2ccccc2)C(=O)c2nc(S(C)(=O)=O)ncc2Cl)cc1`, for which the Potency was 7.94 µM (active). The same measure, in the same setting: the result for `CC(C)Oc1ccc(NC(=O)c2cc3ccccc3o2)cc1` reads “inactive”; that for `COCCNC(=O)CSc1c(C)cnc2c1c(=O)n(C)c(=O)n2C`, “inactive”; that for `O=C(Nc1ccc(Br)cc1)c1ccc(Br)c(S(=O)(=O)NCc2ccccc2)c1`, “inactive”. The same measure, in the same setting: the result for `Cc1ccc(-n2c(SCC(=O)Nc3cccc(F)c3)nc3c(oc4ccccc43)c2=O)cc1C` reads “inactive”; that for `CN(Cc1ccccc1)C(=O)CCS(=O)(=O)c1cc(Br)cc2c1N(C(=O)C1CC1)CC2`, “inactive”. On the same count and under the same terms, the result for `C/C(=N\NC(=O)c1ccc(C)cc1)C1C(=O)c2ccccc2C1=O` reads 4.47 µM (active); that for `COc1ccc(-n2c(SC)nc3sc4c(c3c2=O)CCN(C(C)=O)C4)cc1`, “inactive”; that for `COc1cc(C(=O)N2CCN(C(=O)COc3cccc(C)c3)CC2)cc(OC)c1OC`, “inactive”.

Take `CCN(CC(=O)Nc1ccc(Cl)c(S(=O)(=O)N(C)C)c1)Cc1nc2ccccc2c(=O)[nH]1`: the activity change, negative = inhibition was 0.695% [at 0.307 µM]. Turning to `Cc1ccccc1-c1nc2cc(NC(=O)c3cccc(OCCC(C)C)c3)ccc2o1`, the Potency result is “inactive”. The same measure, in the same setting: the result for `O=C(Nc1cccc(Cl)c1)c1csnn1` reads “inactive”; that for `Fc1ccc(-c2nc(Nc3cccc(Cl)c3)nc3c2COc2ccccc2-3)cc1`, “inactive”; that for `CC(=O)c1ccc(N2CCN(C3C(=O)c4ccccc4N3C(C)=O)CC2)cc1` (centres undefined), “inactive”. For `COc1ccccc1NC(=O)CN1C(=O)c2ccccc2Sc2ccc(C(=O)N3CCCC3)cc21`, the Potency entry is “inactive”.

Take `COc1ccc(Cn2c(C(=O)O)c(CNCCc3cccs3)c3ccc(OC)cc32)cc1`: the Potency result was “inactive”.

For the compound `COc1ccccc1-c1cc(C(F)(F)F)nc(S(=O)(=O)CCCC(=O)Nc2ccc(F)cc2F)n1`, the Potency entry is “inactive”. Still for that read-out and setting: the result for `Cc1nc(SCCOc2ccc(Cl)cc2)[nH]c(=O)c1Cc1ccccc1` reads “inactive”. The same measure, in the same setting: the result for `COc1ccc(CC(=O)N2N=C(C)CC2(O)C(F)(F)F)cc1` (centres undefined) reads 6.31 µM (active); that for `CCN(CC(=O)NC(=O)NCc1ccccc1)Cc1nc2ccccc2c(=O)[nH]1`, 6.31 µM (active). Consider `COc1ccc(-c2cc(-c3nc(-c4cc(OC)c(OC)c(OC)c4)no3)[nH]n2)c(OC)c1`, for which the Potency entry is “inactive”. Still for that read-out and setting: the value for `O=C(CCOc1ccccc1)N(Cc1cccnc1)c1nc2ccc(Cl)cc2s1` was “inactive”; that for `CCn1cc(C(=O)OCC(=O)Nc2cc(C)cc(C)c2)c(=O)c2ccc(C)nc21` was “inactive”; that for `CCOc1ccc(NC(=O)CSc2c3c(nc4ccccc24)CCCC3)cc1` was “inactive”.

Consider `COC(=O)c1ccc(NC(=O)c2cccc3c2C(=O)N(C2CCCCC2)C3)cc1`, for which the Potency entry was “inactive”. The same measure, in the same setting: the value for `O=C(CCl)Nc1cccc(CP(=O)(c2ccccc2)c2ccccc2)c1` was 3.16 µM (active); that for `CC(C)N(Cc1ccccc1)C(=S)Nc1ccc(OC(F)F)cc1` was “inactive”; that for `CN(CC(=O)NCCN1CCOCC1)S(=O)(=O)c1ccc(F)cc1` was “inactive”. Consider `CC(C)C12CN3CC(C(C)C)(CN(C1)C3c1ccc(OCc3ccccc3)cc1)C2=O` (centres undefined), for which the Potency entry was “inactive”. As for `Cc1cc(NC(=O)CC(C)C)cc(-c2nc3ncccc3o2)c1O`, the Potency result was “inactive”.

Regarding `COC(=O)CN1C(=O)CSc2ccc(S(=O)(=O)Nc3cc(C)ccc3C)cc21`, the Potency result is “inactive”. Still for that read-out and setting: the value for `CCCC(=O)Nc1ccc2oc(-c3ccc(O)c(Br)c3)nc2c1` was “inactive”; that for `COc1ccc(-c2nn3c(-c4ccc(OC)cc4)nnc3c3ccccc23)cc1` was “inactive”; that for `Fc1ccc(CN2CCc3nc(Nc4ccccc4)ncc3C2)cc1F` was “inactive”. Still for that read-out and setting: the value for `COc1ccc(CNc2nc(-c3ccccc3)nn2C(=O)c2ccccc2OC)cc1` was “inactive”; that for `COC(=O)c1sccc1S(=O)(=O)N(CC(=O)Nc1ccc(C)c(F)c1)c1ccc(C)c(C)c1` was “inactive”; that for `CCOc1ccc(NC(=O)c2cc3c(=O)n(Cc4cccs4)ccc3nc2C)cc1` was “inactive”. As to `Cc1cc2c(cc3c(SCc4cccc(Cl)c4)nnc(C)n32)o1`, the Potency result was “inactive”. For the compound `CCC1CCCCN1Cc1c(O)ccc2c(=O)c(Oc3ccccc3Cl)c(C(F)(F)F)oc12` (centres undefined), the Potency entry is “inactive”. Take `Cc1cc(-c2ccc(C)c(S(=O)(=O)N3c4ccccc4CC3C)c2)on1` (centres undefined): the Potency entry is “inactive”. `CCCNC(=O)c1ccc(Cn2c(SCC(N)=O)nc3ccccc3c2=O)cc1`: the Potency entry is “inactive”. Same read-out and setting: the result for `CCOC(=O)c1c(NC(=O)/C=C/c2ccc(OC)cc2)sc2c1CCC(C)C2` (centres undefined) reads “inactive”; that for `CCC(Sc1nc2n[nH]c(C)c2c(=N)n1-c1ccccc1Cl)C(=O)N(CC)CC` (centres undefined), “inactive”. Still for that read-out and setting: the value for `CCN1CCN(c2ncnc3c2cnn3-c2ccc(C)c(C)c2)CC1` was “inactive”; that for `S=C(NCCc1ccccc1)NCc1ccccc1Cl` was “inactive”. On the same count and under the same terms, the value for `O=S(=O)([N-]c1nc2ccccc2nc1-[n+]1ccc(Cc2ccccc2)cc1)c1ccc(Br)s1` was 10 µM (active); that for `CCOc1ccc(CCNC(=O)CN(c2ccc(C)cc2)S(=O)(=O)N(C)C)cc1OCC` was “inactive”. As to `Cc1cccc(NC(=O)c2ccc(F)c(S(=O)(=O)N(C)C3CCCCC3)c2)c1`, the Potency result is “inactive”. Still for that read-out and setting: the result for `Oc1ccc(N=Nc2nccs2)c(O)c1` reads 8.91 µM (active). Turning to `COc1ccc(C)cc1N(CC(=O)N1CCC(C)CC1)S(=O)(=O)c1ccc(C)cc1`, the Potency result was “inactive”.

Take `O=C(Nc1cc(C(F)(F)F)ccc1Cl)c1nc2ccccc2nc1N1CCCCC1`: the Potency entry is “inactive”. Still for that read-out and setting: the result for `O=C(Nc1ccc(Oc2ccccc2)cc1)C1CCN(S(=O)(=O)c2ccc(Cl)cc2)CC1` reads “inactive”; that for `CCCC1CCC(=NNC(=S)NCCc2ccccc2)CC1` (centres undefined), 4.47 µM (active); that for `CCCCN(CC(=O)Nc1cccc(S(=O)(=O)N2CCCC2)c1)Cc1nc2ccccc2c(=O)[nH]1`, “inactive”. The same measure, in the same setting: the value for `CCOc1ccc(NC(=O)CCc2c(C)nn(-c3ccc(N4CCCC4)nn3)c2C)cc1` was “inactive”. In the case of `CC1=NN(C(=O)Cc2ccc(C)cc2)C(O)(c2cccnc2)C1` (centres undefined), the Potency entry is “inactive”. Still for that read-out and setting: the value for `CC(C)CN1CCC1(C)C(=O)Nc1ccc(OC(F)F)cc1` (centres undefined) was “inactive”; that for `CCCCOC(=O)/C(C#N)=C/c1ccc(-c2cccc(C(F)(F)F)c2)o1` was “inactive”. On the same count and under the same terms, the result for `COc1ccc(C(=O)CSc2c(C(C)C)cnc3c2c(=O)n(C)c(=O)n3C)cc1` reads “inactive”; that for `COc1ccc(C2CC(=O)Nc3c2c(=O)nc2c(C)cccn32)cc1OC` (centres undefined), “inactive”; that for `Cc1c(CNC2CCCCC2)c(C(=O)O)c(C)n1Cc1cccc(Cl)c1`, “inactive”. In the case of `Cc1ccc(-n2cnc3cc(C(=O)NCCC4=CCCCC4)ccc32)cc1Cl`, the Potency result was “inactive”.

Take `CCN(CCCNC(=O)c1cc(Nc2ccc(OC)cc2)nc2ccccc12)c1cccc(C)c1`: the Potency result is “inactive”. With `O=C1c2ccccc2C(=O)C1C(=O)C1CC1`, the Potency entry was “inactive”.

On to `CC1CCCCN1CC(=O)N1CCCc2c1c(=O)oc1ccc(OCc3ccccc3)cc21` (centres undefined), for which the Potency entry was “inactive”.

Turning to `N#C/C(=C\c1ccccc1F)c1nc2ccccc2c(=O)[nH]1`, the Potency entry was “inactive”.

As to `CN(Cc1ccccc1)C(=O)c1cn(C)c2ccc(S(=O)(=O)N3CCCCC3)cc2c1=O`, the Potency result is “inactive”. In the case of `CSc1ccccc1-c1nnc(NC(=O)c2ccc3c(c2)OCCO3)o1`, the Potency result is “inactive”. For the compound `CC(=O)OC1=C(C(C)=O)N(Cc2ccccc2)S(=O)(=O)c2ccccc21`, the Potency result is “inactive”. As to `COc1ccc(NC(=O)c2ccc3oc(=O)c(S(=O)(=O)c4ccc(F)cc4)cc3c2)c(OC)c1`, the Potency entry is “inactive”. Turning to `Cc1ccc(C(=O)Nc2ccccc2F)cc1S(=O)(=O)N1CCOCC1`, the Potency result was “inactive”. Turning to `Cc1ccc(Nc2c(-c3ccc(Cl)cc3)nc3sccn23)c(C)c1`, the Potency entry is “inactive”.

On to `COc1cccc(NC(=S)NC(=O)c2c(Cl)c(C)nn2C)c1`, for which the Potency result was “inactive”. Turning to `CCc1ccc(NC(=O)CSc2nc3c([nH]c4ccccc43)c(=O)n2-c2cccc(OC)c2)cc1`, the Potency entry is “inactive”. For `Cc1nn(-c2ccc(N3CCCCC3)nn2)c(C)c1CCC(=O)NCc1ccc(F)cc1`, the Potency result is “inactive”.

In the case of `CC1CC2=C(CC1/C=N/NC(N)=S)C(C)(C)CCC2` (centres undefined), the Potency is 2.24 µM (active). On the same count and under the same terms, the result for `CCc1nc2nc(C)cc(Nc3ccc(F)c(Cl)c3)n2n1` reads “inactive”. Same read-out and setting: the result for `CCCCNC(=S)N/N=C1\CCCCc2ccccc21` reads “inactive”; that for `COc1ccc(CCNC(=O)CCCCn2c(=O)c3ccccc3n(Cc3ccccc3)c2=O)cc1OC`, “inactive”. As to `CC(C)(C)C1CCc2c(sc(NC(=O)c3ccccc3F)c2C(=O)N2CCCCC2)C1` (centres undefined), the Potency entry was “inactive”. Same read-out and setting: the value for `CCCCCc1c(-c2ccc(OC)c(OC)c2)ncn1CCc1ccccc1OC` was “inactive”. Same read-out and setting: the result for `CCc1ccc(NC(=O)c2cc(S(=O)(=O)NC3CCCCCC3)ccc2F)cc1` reads “inactive”; that for `CC(=O)N1c2ccccc2CC1C(=O)N1CCN(c2ccc(F)cc2)CC1` (centres undefined), “inactive”; that for `Cc1ccccc1CN1CCC(CNC(=O)c2cc3ccc4cccnc4c3[nH]2)CC1`, “inactive”. As to `COc1ccc(OC)c(NC(=O)C2CCCN(S(=O)(=O)c3ccc4c(c3)CCCC(=O)N4)C2)c1` (centres undefined), the Potency result was “inactive”.

In the case of `COc1ccc(C(F)(F)F)cc1NC(=O)c1sc2nc(-c3cccs3)ccc2c1N`, the Potency result was “inactive”.

As to `COc1cc(OC)cc(C(=O)NCCc2csc3nc(-c4ccccc4F)nn23)c1`, the Potency entry is “inactive”.

Consider `Cc1ccc2oc(=O)c3cnn(CC(=O)NCc4ccccc4Cl)c3c2c1`, for which the Potency result is “inactive”.

On to `CC1=NN(C(=O)CCc2ccccc2O)C(O)(C(F)(F)F)C1` (centres undefined), for which the Potency entry is “inactive”. The same measure, in the same setting: the value for `CCOC(=O)c1ccc(CN(Cc2ccccc2)S(=O)(=O)c2ccc(Cl)cc2)cc1` was “inactive”.

In the case of `Cc1ccc2c(c1)-c1c(cnn1CC(=O)Nc1ccccc1C#N)CO2`, the Potency entry is “inactive”. Still for that read-out and setting: the result for `CN(C)C(=S)N=c1ssc(=S)n1Cc1ccco1` reads 0.316 µM (active); that for `CCOC(=O)C1=CCC2C(=O)N(Cc3ccccc3)C(=O)C12` (centres undefined), “inactive”. Still for that read-out and setting: the result for `Cc1ccc(S(=O)(=O)c2nnn3c2nc(N2CCN(c4ccccc4F)CC2)c2cc(Cl)ccc23)cc1C` reads “inactive”. For the compound `Cn1c(C(=O)Nc2cccc(C(F)(F)F)c2)cc2c(=O)n3ccccc3nc21`, the Potency result was “inactive”.

As for `CCSc1nnc2c(n1)OC(c1ccc(OCC(=O)O)cc1)Nc1ccccc1-2` (centres undefined), the Potency entry is “inactive”.
